# A selection: hits, their analogues and other compounds. The true share with any hit is near 5.9%.
# GALK inhibitor: inhibitors of human galactokinase. P51570. Purified GALK, Kinase-Glo residual ATP luminescence. Potency, µM (doses to about 57.5 µM), hits mostly inhibitors. actives 0.007% (n = 270,000). AID 1868
#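 Compounds were pin-transferred into ATP buffer (35 uM final), then GALK plus galactose (5 nM, 100 uM final) was added. After 1 h at room temperature, Kinase-Glo Plus was added and luminescence read after 10 min.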
# TrxR1 inh: inhibitors of rat thioredoxin reductase 1. O89049. recombinant rTrxR1, NADPH fluorescence consumption, selenite substrate. Potency, µM (titrated, usually from 114 µM), hits mostly inhibitors. actives 1% (n = 390,000); also: nearly all actives have a fitted effect of over 65% in size
# Target sequence (O89049 whole entry, looked up): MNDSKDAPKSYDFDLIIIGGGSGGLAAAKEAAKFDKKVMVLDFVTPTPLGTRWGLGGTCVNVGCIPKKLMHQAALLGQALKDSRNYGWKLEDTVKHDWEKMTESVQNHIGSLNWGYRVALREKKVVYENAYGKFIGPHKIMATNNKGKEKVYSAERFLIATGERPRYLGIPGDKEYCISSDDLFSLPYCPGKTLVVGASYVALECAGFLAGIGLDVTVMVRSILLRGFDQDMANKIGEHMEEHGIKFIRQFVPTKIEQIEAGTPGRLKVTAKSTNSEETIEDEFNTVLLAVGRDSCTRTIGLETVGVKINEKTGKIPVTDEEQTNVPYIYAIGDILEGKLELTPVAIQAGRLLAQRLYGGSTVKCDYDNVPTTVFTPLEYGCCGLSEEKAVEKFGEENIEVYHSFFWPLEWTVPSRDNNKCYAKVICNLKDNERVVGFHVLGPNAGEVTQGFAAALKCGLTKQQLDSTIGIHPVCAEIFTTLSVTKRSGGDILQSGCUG
#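 Rat TrxR1 (90 nM in the dispensed reagent) was pre-reduced with 400 uM NADPH for 5 min at room temperature, then incubated with compound for 15 min. After 400 uM selenite was added, NADPH fluorescence (Ex 340/Em 450 nm) was followed for 8 min.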
# Coupling enz: inhibits coupling enzyme system, counter-screen for aldolase hits; coupling enzyme system counterscreen, AmpLite Red fluorescence; activity change, negative = inhibition, % at 58.2 µM, hits read low; actives 0.67% (n = 290,000); AID 2472; in the data active = activity change below about -30%
#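 Counterscreen lacking aldolase: glyceraldehyde-3-phosphate coupling-enzyme reagent preincubated 10 min at RT with compound (at 57.5 uM final), then substrate/coupling system with AmpLite Red added; fluorescence read at 525/598 nm after 20 min RT.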
# TrxR1 substrate: rat thioredoxin reductase 1 substrate activity; Potency, µM (series often up to 114 µM); O89049; purified TrxR1 substrate turnover, NADPH consumption readout; AID 588456; actives 0.01% (n = 390,000); also: nearly all actives have a fitted effect of over 50% in size
#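 Rat TrxR1, dispensed at 90 nM, was prereduced with 400 uM NADPH (final) for 5 min at ~22 deg C, then incubated with compound 15 min before 400 uM selenite. A first-read NADPH fluorescence drop versus no-compound background flagged substrates.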
# RORgamma inh: inhibitors of mouse ROR gamma transcriptional activity. Potency, µM (highest dose often 53.6 µM), most hits filed as inhibitors. actives 5.4% (n = 310,000). Drosophila S2 Gal4-RORgamma UAS-luciferase reporter, 20 h. AID 2551. P51450; also: nearly all actives have a fitted effect of over 60% in size
#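 Luciferase reporter read in Schneider cells carrying Gal4-RORγ (mouse) and UAS-Photinus luciferase; cells given compound 1 h before 700 uM copper sulfate induction, then incubated 20 h at ambient temperature.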
# Gal4-VP16 FLuc: counter-screen for ROR gamma inhibitors: Gal4-VP16 reporter. Drosophila S2 Gal4-VP16 UAS-luciferase, luminescence, 20 h. Potency, µM (highest dose often 53.6 µM), most hits filed as inhibitors. actives 3.5% (n = 310,000);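 also: Gal4-VP16 expression switched on by copper sulfate through the metallothionein promoter; nearly all actives have a fitted effect of over 50% in size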
# Hits are given with their value; n = inactive; u = inconclusive; x = no result given; ! = a repeat was not active; [ ] = dose if it differs, or a comment. Unless noted, calls follow the shape of the dose curve; as a rule, active = well fitted curve in the direction sought with a large enough effect; inconclusive = small, poorly fitted or top-dose-only effect, or another doubt; inactive = no such curve, though single readings can be large; an effect the other way counts as inactive or inconclusive.
SMILES,GALK inhibitor,TrxR1 inh,Coupling enz,TrxR1 substrate,RORgamma inh,Gal4-VP16 FLuc
O=C(/C=C/c1cc(Br)ccc1O)c1ccco1,n,35µM,n,n,u,u
CCOCCCNC(=S)NCCNc1nc2c(C)cccc2cc1C#N,n,n,n,n,0.25µM,3.2µM
O=C1S/C(=C\c2ccc(N3CCOCC3)o2)C(=O)N1Cc1ccc(F)cc1,n,2.51µM,-35.6,n,u,7.08µM
COc1ccc2c(COC(=O)c3n[nH]c4ccccc34)cc(=O)oc2c1,n,n,n,n,n,n
CC(C)CCn1nnnc1C(c1ccccc1)N1CCN(C)CC1 (stereo not drawn),n,n,n,n,n,n
Cc1ccc(-c2ccc(/C=N\NC(=O)C3C(=O)NCC3c3ccccc3)o2)cc1Cl (stereo not drawn),n,n,n,n,u,20µM
O=C1C(C=Nc2ccccc2O)=C(O)c2ccccc21,n,n,n,n,4µM,7.1µM
CCCCOc1c(Br)cc(/C=C2\N=C(C)OC2=O)cc1OCC,n,40µM,n,n,n,n
COc1ccccc1/C=N/NC(=S)Nc1cccnc1,n,n,n,n,0.71µM,u
O=C(NCCc1cccnc1)C1CCC(=O)N(Cc2ccc(Cl)cc2)C1 (stereo not drawn),x,n,n,n,n,n
Cc1c(Br)c(C(F)(F)F)nn1CC(=O)NCCN1CCOCC1,n,n,n,n,n,n
COC(=O)c1ccc(/C=C/C(=O)OCC(=O)Nc2ncc(Cl)cc2Cl)cc1,x,n,x,n,x,x
COc1cccc(-c2c(C(=O)N/N=C/c3cccs3)nnn2-c2nonc2N)c1,n,n,n,n,7.08µM,10µM
O=C(C1=C(O)C(=O)N(CCN2CCOCC2)C1c1cccs1)c1cc2ccccc2o1 (stereo not drawn),x,56µM,x,n,x,x
C=CCN1C(=O)c2ccc(C(=O)N(C)CC(=O)Nc3ccc(OCC)c(OCC)c3)cc2C1=O,x,n,x,n,x,x
COc1cc2c(-c3cccc(Cl)c3)nc3c(c(C)nn3-c3ccccc3)c2cc1OC,x,n,x,n,x,x
C[C@H](NC(=O)c1nc[nH]c1C(=O)N[C@@H](Cc1ccccc1)C(=O)OC(C)(C)C)C(=O)OC(C)(C)C,n,n,n,n,11µM,u
O=C(N/N=C/C=C/c1ccccc1)C(O)c1ccccc1 (stereo not drawn),x,n,x,n,x,x
COc1cc(CNc2ccc(N3CCCC3)cc2)ccc1OCc1ccccc1,n,u,n,n,n,n
Cc1cc(O)c(CN2CCN(c3ccc(F)cc3)CC2)c2oc(=O)cc(C)c12,x,79µM,x,n,x,x
CC(=O)C1=C(C)OC(N)=C(C#N)C1c1cccnc1 (stereo not drawn),n,n,-33,n,n,n
Cc1cc(NS(=O)(=O)c2c(C(=O)N3CCOCC3)c(C)n(C)c2C)ccc1Br,n,n,n,n,n,n
COc1ccc(CN2C(=O)N(c3ccc(F)cc3)C(=O)C2CC(=O)Nc2cc(OC)cc(OC)c2)cc1 (stereo not drawn),x,n,x,n,x,x
CC(C)c1ccc(C(C)NC(=S)NC2CCCCC2)cc1 (stereo not drawn),n,n,n,n,1.4µM,2.8µM
CN1C(=O)N(CC(=O)Nc2ccc(C(F)(F)F)cc2)C(=O)C12CCCCC2,x,n,x,n,x,x
SMILES,GALK inhibitor,TrxR1 inh,Coupling enz,TrxR1 substrate,RORgamma inh,Gal4-VP16 FLuc
CCc1noc(C)c1C(=O)Nc1nc(-c2cc(C)ccc2C)c(C)s1,n,n,n,n,n,n
Brc1ccc(/C=C/C=N/Nc2nc3ccccc3s2)cc1,n,n,x,n,n,n
COC(=O)c1ccc(NC(=O)CCS(=O)(=O)c2ccc(C)cc2)cc1,x,n,n,n,n,u
CCOc1ccc(C(=O)CCC(=O)N2CCN(c3ccccc3O)CC2)cc1,x,n,x,n,x,x
NC(=S)NN=C(c1ccccc1)c1ccccc1,n,n,n,n,7.1µM,u
C[C@H](NC(=O)N1CCn2c1nc1ccccc12)C(=O)NCc1ccco1,n,n,x,n,n,n
COc1ccc(C(=O)OCc2ccc(C)cc2)cc1S(=O)(=O)N1CCOCC1,x,n,x,n,x,x
c1ccc(-c2nc3ccccc3[nH]2)nc1,x,n,n,n,5.62µM,6.31µM
Cc1cccc(NC(=S)N2CCCCCC2)c1C,n,n,x,n,u,u
O=C(Cc1ccccc1)Nc1ccc(NC(=O)c2ccco2)nc1,n,n,n,n,n,n
COc1ccccc1-c1nnc(NC(=O)C2=COCCO2)o1,n,n,n,n,2.2µM,2.8µM
CCOC(=O)/C(=N/Nc1ccccc1)N1CCCc2ccccc21,x,n,n,n,n,n
Cc1ccc(C)c(N2CCN(CCCNC(=O)Nc3cc(Cl)ccc3C)CC2)c1,x,n,x,n,x,x
Cc1nn(-c2ccc(Cl)cc2)c2[nH]c(=O)c(CNCc3ccc4c(c3)OCO4)cc12,n,22µM,n,n,n,n
COc1ccc(NC(=O)CSc2cn(CC(=O)N3CCCCC3)c3ccccc23)c(OC)c1,x,n,x,n,x,x
Cc1cc(C(=O)NNC(=S)NC2CCCCC2)cs1,n,n,x,n,3.2µM,u
Cn1cnnc1Sc1ccc(/C=C/C(=O)c2ccc(O)cc2)cc1[N+](=O)[O-],n,22µM,n,n,10µM,u
COc1cc2c(cc1OC)C(Cc1ccc(O)cc1)NCC2 (stereo not drawn),x,n,n,n,n,n
Nc1cccc(/C=C/c2ccnc3ccccc23)c1,x,n,x,n,x,x
O=C(N/N=C/c1ccc([N+](=O)[O-])o1)c1ccc2c(c1)OCO2,n,u,n,n,4.5µM,10µM
Cc1ccc(S(=O)(=O)N2CCN(C(=O)CCNC(=O)c3ccccc3Cl)CC2)cc1,x,n,x,n,x,x
Cn1ccc(C(=O)NC(=S)N2CCSCC2)n1,x,n,n,n,11µM,n
N#Cc1c(NC(=S)NC(=O)c2ccccc2)sc2c1CCCC2,n,u,n,n,6.31µM,10µM
CC(C)(C)c1ccc(C(=O)c2c[nH]c(C(=O)NCCc3ccccn3)c2)cc1,n,n,n,n,n,n
Cc1sc2nc(SCC(=O)NCc3ccco3)n(CCc3ccccc3)c(=O)c2c1C,n,n,n,n,13µM,u
SMILES,GALK inhibitor,TrxR1 inh,Coupling enz,TrxR1 substrate,RORgamma inh,Gal4-VP16 FLuc
O=C(O)CCC(=O)Nc1ccc(N2CCCCCC2)cc1,n,n,n,n,2.5µM,n
COc1ccc(C)cc1NCc1cccc(OC)c1OC,n,n,n,n,18µM,n
O=C1c2oc3ccc(Cl)cc3c(=O)c2C(c2ccccn2)N1CCCN1CCOCC1 (stereo not drawn),n,u,n,n,22µM,u
O=C(CC(=O)Nc1ccccc1F)Nc1ccccc1F,n,89µM,n,n,n,n
CC(C)(C)NC(=S)NCCc1ccccc1,n,n,n,n,6.3µM,7.1µM
COCC(=O)N1CCc2nc(COc3ccccc3)c3c(c2C1)CO[C@@H](C)C3,x,x,n,x,x,x
CCOc1ccc(OCCn2c(=S)[nH]c3ccccc32)cc1,n,n,n,n,5.01µM,5.01µM
